± gives the standard deviation of the averaged measurements. In all, about 4,100 sequences were measured (“relative kcat/Km (krel) vs genomic leader AAAGAU”: median about 1.7, highest 2% from about 6.5 on). The entries come from a sample that favours the highest values as a whole.
Biological target: T1, E. coli RNase P holoenzyme (M1 P RNA + rnpA protein) (UniProt P0A7Y8)
T1 sequence: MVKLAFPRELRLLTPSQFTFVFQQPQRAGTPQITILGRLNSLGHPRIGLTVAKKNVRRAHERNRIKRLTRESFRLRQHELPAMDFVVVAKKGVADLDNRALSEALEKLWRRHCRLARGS
Assay: relative kcat/Km (krel) vs genomic leader AAAGAU (relative (reference leader = 1)); higher = faster RNase P cleavage
Procedure: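 HTS-Kin: a pool of ptRNA-Met (21C construct) with all 4096 combinations of 5' leader nucleotides N(-6) to N(-1) was processed in vitro by E. coli RNase P (P RNA + rnpA/C5 protein) under multiple-turnover conditions at 37 C, pH 8, 17.5 mM MgCl2. Residual substrate was Illumina-sequenced at several fractions reacted, and relative kcat/Km (krel) was computed by internal competition kinetics, calibrated to the genomic leader (AAAGAU = 1). The listed hexamer is the varied N(-6)..N(-1) leader (DNA letters), and it sits between a fixed 5' stem-loop flank (GCAUGCACGAAAGUGCGUGCUAUGAA) and the mature tRNA-Met starting GGCUACGUAGCUCAGUUGG. Two technical replicates are averaged.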

[1] = fraction of substrate reacted: ~9-10% (9.79% repeat 1, 9.1% repeat 2)
[2] = fraction of substrate reacted: ~13-16% (15.68% repeat 1, 13.17% repeat 2)
[3] = fraction of substrate reacted: ~26-29% (28.66% repeat 1, 26.4% repeat 2)

| Sequence | relative kcat/Km [1] | relative kcat/Km [2] | relative kcat/Km [3] |
| --- | --- | --- | --- |
| ACAGAT | 0.729 ± 0.034 | 1.48 ± 0.42 | 1.88 ± 0.26 |
| TTTCAT | 4.15 ± 1.4 | 5.11 ± 0.89 | 7.53 ± 3.4 |
| GTATGG | – | 0.253 ± 0.21 | 1.01 ± 0.7 |
| TTTTGG | 0.508 ± 0.012 | – | 0.844 ± 0.31 |
| CGTTGT | 0.465 ± 0.32 | – | 1.21 ± 0.9 |
| AACTCC | 3 ± 2.2 | 3.3 ± 0.49 | 4.38 ± 1.3 |
| GAAGGT | – | – | 1.31 ± 0.065 |
| GCTTAT | 2.2 ± 0.24 | 3.15 ± 0.31 | 4.62 ± 1.7 |
| CGTATA | 2.37 ± 0.34 | 2.75 ± 0.17 | 3.94 ± 1.5 |
| CGGACA | 0.696 ± 0.1 | 0.739 ± 0.49 | 0.747 ± 0.23 |
| CACAGG | 0.41 ± 0.093 | – | 1.35 ± 0.051 |
| GCGAAT | 0.964 ± 0.25 | 1.54 ± 0.49 | 2.09 ± 0.45 |
| TCCTAT | 4.03 ± 0.47 | 6.02 ± 0.85 | 9.38 ± 4.8 |
| TAATTC | 2.12 ± 1.6 | 2.45 ± 0.42 | 3.22 ± 0.89 |
| GGTAAC | 1.47 ± 0.022 | 1.618 ± 0.0045 | 2.64 ± 1.5 |
| TACACG | 2.67 ± 2.1 | 2.37 ± 0.74 | 3.55 ± 0.64 |
| CTCCAT | 4.25 ± 0.86 | 5.67 ± 1.3 | 8.48 ± 4 |
| ACATAC | 3.09 ± 1.3 | 3.78 ± 0.48 | 6.1 ± 2.7 |
| TTCCCT | 3.18 ± 0.59 | 4.37 ± 1.1 | 6.18 ± 2.6 |
| CCCTTG | – | – | 1.42 ± 0.67 |
| GGAGCT | 1.22 ± 0.62 | 0.705 ± 0.57 | 1.64 ± 0.58 |
| AGCCGC | 3.07 ± 1.3 | 2.5 ± 0.098 | 4.02 ± 1.1 |

| Sequence | relative kcat/Km [1] | relative kcat/Km [2] | relative kcat/Km [3] |
| --- | --- | --- | --- |
| CACTAT | 4.78 ± 1.4 | 6.06 ± 2 | 8.37 ± 3.9 |
| TTCTTT | 4.38 ± 0.77 | 6.36 ± 1.2 | 8.65 ± 4 |
| ACTCAC | 2.6 ± 1.1 | 2.87 ± 0.13 | 4.43 ± 1.7 |
| GACACG | – | 1.39 ± 0.034 | 2.6 ± 0.37 |
| ATCCCT | 2.7 ± 0.55 | 3.48 ± 0.4 | 4.42 ± 1.8 |
| TTCCCA | 2.74 ± 1.8 | 4.27 ± 0.3 | 4.97 ± 1.5 |
| GTCGCT | 2.09 ± 1.2 | 2.03 ± 0.41 | 3.35 ± 1 |
| GGCGAC | 2.53 ± 0.11 | 2.47 ± 1.2 | 4.08 ± 1.4 |
| TTCATT | 4.9 ± 1.8 | 6.77 ± 1.4 | 9.68 ± 4.2 |
| GTCAGG | 0.667 ± 0.23 | 1.03 ± 0.2 | 2.57 ± 1.1 |
| TCGTCC | 3.8 ± 0.41 | 5.03 ± 1.6 | 6.93 ± 3.5 |
| TCCTAG | 2.56 ± 0.72 | 3.4 ± 0.46 | 6.01 ± 2.7 |
| CACCGA | 3.39 ± 1.4 | 3.9 ± 0.93 | 6.22 ± 2.1 |
| GCCTAA | 2.35 ± 0.18 | 3.94 ± 0.16 | 7.08 ± 2.8 |
| GTCTCG | 2.29 ± 1.9 | 2.35 ± 0.054 | 4.3 ± 1.1 |
| GGCCTC | 1.28 ± 0.39 | 0.933 ± 0.5 | 1.94 ± 0.76 |
| AAGCAC | 2.14 ± 1.2 | 1.53 ± 0.4 | 3.12 ± 1.2 |
| CAAAGC | 1.07 ± 0.26 | 1.12 ± 1.1 | 1.94 ± 1.2 |
| TATTAG | 2.38 ± 2.3 | 2.95 ± 0.03 | 4.43 ± 1.4 |
| ACCCGT | 1.55 ± 1.5 | 1.9 ± 1.9 | 1.96 ± 1.4 |
| AGCGAC | 3.26 ± 1.9 | 3 ± 1.1 | 4.06 ± 1.3 |
| ATTCCA | 2.17 ± 0.89 | 2.11 ± 0.63 | 1.93 ± 0.82 |

| Sequence | relative kcat/Km [1] | relative kcat/Km [2] | relative kcat/Km [3] |
| --- | --- | --- | --- |
| TACCGG | – | – | 1.29 ± 0.22 |
| GTCAGT | – | – | 2.53 ± 2.2 |
| CAAGAT | 1.15 ± 0.24 | 0.704 ± 0.019 | 1.49 ± 0.33 |
| CCCTCC | 3.55 ± 1.1 | 3.38 ± 0.94 | 4.21 ± 1.1 |
| TTCAGC | 5.19 ± 1.6 | 6.48 ± 1.2 | 9.03 ± 3.9 |
| TCGCAA | 2.14 ± 1.8 | 2.55 ± 0.15 | 3.22 ± 0.85 |
| CCTTCC | 1.62 ± 0.022 | 1.51 ± 1.3 | 2.47 ± 0.27 |
| AGCTAC | 1.27 ± 0.29 | 3.3102 ± 0.0027 | 4.78 ± 1.9 |
| TGCAGA | 1.65 ± 0.82 | 2.24 ± 0.094 | 2.7 ± 0.68 |
| CTTGTG | – | – | 0.748 ± 0.26 |
| CCTTTA | 1.51 ± 0.63 | 1.47 ± 0.27 | 2.25 ± 0.99 |
| GTTACA | 1.9 ± 0.82 | 2.16 ± 0.12 | 3.09 ± 1.2 |
| CACCTA | 2.32 ± 0.25 | 2.44 ± 0.4 | 3.68 ± 1.3 |
| CACTGA | 2.94 ± 1.2 | 3.71 ± 0.65 | 5.8 ± 1.7 |
| AACAGA | 3.71 ± 2.3 | 4.083 ± 0.036 | 5.65 ± 2.1 |
| GTCAGA | 3.33 ± 0.28 | 5.57 ± 1.1 | 9.06 ± 3.4 |
| CTCGAT | 1.97 ± 0.027 | 2.48 ± 1.3 | 4.24 ± 2.1 |
| TGGGGT | – | – | 1.83 ± 0.45 |
| GTCAGC | 4.18 ± 1.7 | 5.29 ± 0.92 | 7.22 ± 2.9 |
| TACATC | 3.03 ± 0.57 | 4.44 ± 0.76 | 6.8 ± 2.7 |

From the supplement of paper PMC9433436
